High-throughput results: PubChem BioAssay, Center for Chemical Genomics, University of Michigan
Dicer inh: human Dicer pre-microRNA cleavage inhibition; cat-ELCCA pre-miR-21 Dicer processing, chemiluminescence; hits give high values; actives 6% (n = 47,000); z-score at 25 µM; Q9UPY3; in the data active means z-score above about 3, passing the limit was not always enough;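 further: plate controls were vehicle for no effect and no enzyme for full effect; higher signal means more uncleaved substrate so more Dicer inhibition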
An asterisk follows results filed as active. Shown is part of a subset that was picked to be rich in hits.

SMILES	Dicer inh
COc1ccccc1C1CCN(c2ccc(C(F)(F)F)cc2[N+](=O)[O-])CC1	0.04
COc1ccc(NC(=O)CSc2nccn2C)c(OC)c1	1.94
CCSCCOC(=O)C1=C(C)NC2=C(C(=O)CCC2)C1c1cccc(F)c1 (centres undefined)	3.15*
CCOC(=O)c1cnc(SCC(=O)c2ccc(Br)cc2)nc1N	-0.6
COc1ccc(C2CC(=O)C3=C(C2)NC(C)=C(C(=O)OC(C)C)C3c2ccc(F)cc2)cc1 (centres undefined)	-0.25
CC(C)(C)c1ccc(OC(=O)c2ccco2)cc1	0.7
C=CCN(C#N)c1nc(NC(C)C)nc(NC(C)C)n1	6.54*
Clc1ccc2c(c1)CN(Cc1ccccc1)CO2	3.34*
Clc1ccc(N=Cc2c(-c3ccccc3)nc3n2CCS3)cc1	3.87*
Cc1ccc(OC(C)CC(=O)O)c([N+](=O)[O-])c1 (centres undefined)	3.11*
CCCS(=O)(=O)c1c(S(=O)(=O)CCC)c2ccccn2c1C(=O)c1ccc(C)cc1	31.4
CC1(C)CC(=O)C2=C(C1)Nc1ccccc1NC2c1ccc(O)cc1 (centres undefined)	-1.38
COc1ccc(CN2CCN(CC3CC4C=CC3C4)CC2)cc1OC (centres undefined)	2.32
O=C(c1ccccc1)c1cc(Cl)ccc1N/C=C/c1nnnn1-c1ccc(F)cc1	0.75
CSc1scc(NC(=O)Nc2ccc(OC(F)(F)F)cc2)c1S(=O)(=O)C(C)C	0.88
CCO/C=C1\C(=O)N(c2ccc(C)cc2)C(=O)c2cc(OC)ccc21	0.4
COc1ccc(-c2c(C)oc3cc(O)cc(O)c3c2=O)cc1OC	2.04
O=C(O)CCC1=NN2C=Nc3sc4c(c3C2NC1=O)CCCC4 (centres undefined)	3.3*
Cc1cccn2cc(-c3ccc(NS(=O)(=O)c4ccc(Cl)cc4)cc3)nc12	5.96*
CSc1cc(C(C)(C)C)nn1C(=O)Nc1ccccc1	-0.11
O=c1[nH]c(SCc2ccc(Cl)cc2Cl)nc2ccccc12	3.7*
COC(=O)c1scc(C)c1NC(=O)CSc1cc(C(F)(F)F)cc(C(F)(F)F)c1	-3.32
CCN(CC)C(=O)Sc1nc2ccccc2c(=O)n1CC1CC1	1.28
CCOC(=O)CN(C(=O)COc1nc(C)cc(C)c1C#N)c1ccc(F)cc1	-0.74
Cc1ccc(Nc2nc(C)cc(C)c2C#N)cc1	2.9
SMILES	Dicer inh
CC12CCC(C(=O)Nc3ccc(Cl)cc3)(OC1=O)C2(C)C (centres undefined)	1.46
C/C(=N\OCC(=O)O/N=C(\N)COc1cccc(Cl)c1)c1ccc(Cl)cc1	-1.25
Cc1oc2ccc(OCC(=O)OCc3ccccc3)cc2c1C(=O)OC(C)C	-0.24
O=c1n(-c2ccccc2)c(=O)n2n1C1CCC2C1	0.84
Cc1c(Cl)c([N+](=O)[O-])nn1CC(=O)NCCCn1ccnc1	-0.49
Cc1cc(C)c2c(c1)-c1cc(C)nn1C(c1ccc(O)c(O)c1)N2 (centres undefined)	8.62*
O=S(=O)(CS(=O)(=O)NCCc1ccc(Cl)cc1)NCCc1ccc(Cl)cc1	0.29
Cc1cccn2cc(-c3ccc(F)cc3)cc12	4.42*
Nc1nc(-c2csc3ccccc23)cs1	3.26*
O=C(Nc1cnc2sc3ccccc3n2c1=O)c1ccc(Cl)cc1	0.52
Nc1nc(-c2ccc(Br)cc2)cc(C(F)(F)F)n1	0.66
COc1ccc(CNCc2ccc3c(c2)OCO3)cc1OC	-0.8
CCOC(=O)C(O)(c1ccc(N)cc1)C(F)(F)F (centres undefined)	0.16
Cc1ccnc(NC(c2ccc(N(C)C)cc2)c2ccc3ccc(C)nc3c2O)c1 (centres undefined)	1.03
CC(=O)N1N=C(c2cc(C)ccc2[N+](=O)[O-])OC1c1ccc(N(C)C)cc1 (centres undefined)	-2.78
Cn1nnnc1SCCNCc1ccccc1OCc1ccccc1F	0.68
CCOC(=O)c1c(S(=O)(=O)N2CCN(Cc3ccccc3)CC2)c(-c2ccccc2)n(-c2ccccc2)c1C	0.2
CC1(C)CC(=O)C2=C(C1)Nc1ccc3ccccc3c1C2c1ccc2c(c1)OCO2 (centres undefined)	-0.4
COc1ccc(-c2noc(CSc3nc(N)c(-c4ccccc4)c(=O)[nH]3)n2)cc1	3.91*
C=CCc1ccc(Oc2ccc([N+](=O)[O-])cn2)c(OC)c1	-1.89
CC(=O)N1N=C(c2ccc(C)cc2)OC1c1cccnc1 (centres undefined)	0.44
Cc1ccc(C(=O)Cn2c(C)[n+](C)c3ccccc32)cc1	-0.17
COc1cc(-n2c(SCC(=O)c3ccc(Cl)cc3)nc3ccccc3c2=O)c(OC)cc1Cl	3.82*
CCCS(=O)(=O)c1c(S(=O)(=O)CCC)c2ccc(C(N)=O)cn2c1C(=O)c1ccc(F)cc1	35.1
CCCCCCCSc1nnc(-c2ccccc2N)c(=O)[nH]1	1.12
SMILES	Dicer inh
COc1ccccc1-c1nc2ccc(Cl)cc2c(=O)o1	-1.78
O=C(Nc1cccnc1)c1cc2n(n1)C(C(F)(F)F)CC(c1ccco1)N2 (centres undefined)	0
CCn1c(SC)nc2c(c1=O)C1(CCCC1)Cc1ccccc1-2	0.48
CCOC(=O)CSC1=C(C#N)C(c2ccc(Cl)cc2)CC(=O)N1 (centres undefined)	1.07
N#Cc1nc(COc2cccc(Cl)c2)oc1N1CCCCC1	3.85*
O=C1Nc2ccc(S(=O)(=O)Nc3ccccc3O)c3cccc1c23	7.95*
O=C(CSc1nc2ccccc2s1)NCCCN1CCOCC1	1.67
Cc1ccc(S(=O)(=O)Nc2ccc3oc(=O)sc3c2)c(C)c1	1.13
CCOC(=O)Cn1cc(C#N)c(=O)[nH]c1=O	-0.59
CN1CCN(C(=O)N2c3ccccc3Sc3ccccc32)CC1	3.39*
CC(C)(C)NC1=C(C#N)C(=O)NC(c2ccccc2O)S1 (centres undefined)	3.86*
COc1ccc(C2CC(c3ccc(F)cc3)Nc3nc(N)nn32)cc1OC (centres undefined)	0.09
NS(=O)(=O)c1ccc(CCNCc2cccs2)cc1	3.06*
O=C(O)CNC(=O)c1ccc(Br)cc1	0.52
CC(=O)Oc1ccc(-c2nc3ccc(C(=O)O)cc3s2)cc1	0.17
N#CCCN(CN1C(=O)C(=O)c2cc(Br)ccc21)C1CCCCC1	-3.09
O=C(CSc1nc2cccnc2s1)NNC(=S)Nc1ccccc1F	-5.79
Cn1c2c(c(=O)n(C)c1=O)C(c1cccc(Cl)c1)C1C(=O)c3ccccc3C1=N2 (centres undefined)	-1.29
CCOC(=O)CN(C(=O)COc1nc(-c2ccccc2)cc(C)c1C#N)c1ccc(C)cc1	-3.23
Cc1cccc(NC(c2ccccc2)c2ccc3ccc(C)nc3c2O)n1 (centres undefined)	1.67
CC(=O)/C(N=Nc1c(F)cccc1F)=C(\C)O	3.35*
Nc1cc(C(F)(F)F)ccc1N1CCCCC1	-0.13
CC1CN=C(c2ccccc2)c2ccccc2C(=O)O1 (centres undefined)	-0.71
Cc1cc(C)nc(SCC(=O)n2c(C)c(C)c3ccccc32)n1	1.34
CN1C(=O)c2cccc3c(S(=O)(=O)Nc4ccccc4C(=O)O)ccc1c23	-2.14
SMILES	Dicer inh
O=C(O)CSCC(=O)N1CCC2(CC1)OCCO2	-0.46
COc1ccc(C2=Nc3ccccc3SC(c3ccccc3)C2)c(O)c1 (centres undefined)	-3.22
Cc1sc2nc(SCC(=O)N3CCCCC3)[nH]c(=O)c2c1C	-0.76
CCCCNC(=O)CCSc1nc(-c2ccc3c(c2)OCO3)cc(C(F)(F)F)n1	1.55
O=C(O)c1ccc(S(=O)(=O)Nc2ccc3oc(=O)sc3c2)cc1	1.15
C=CCn1c(Cc2ccccc2)nc2c(cnn2-c2ccccc2)c1=O	0.45
Cc1cc(=O)n2[nH]c(-c3ccccc3)cc2n1	-1
CSC1=NCCN1CC(=O)c1ccc(Cl)cc1	0.9
O=C(O)CSc1ccccc1C(=O)O	-0.26
CC(=O)Nc1nc2ccccc2c(=O)s1	0.27
